Measured values as given in PubChem BioAssay (EPA / NIEHS).
The source made the active and inactive calls. The calls were made as follows: active = hit-call score of the fitted dose curve at least 0.9, where 1 is the maximum; inactive = score below 0.9.

test: ATG_GRE_CIS: Attagene CIS-FACTORIAL HepG2 Assay for human Glucocorticoid Response Elements (GRE) (AID 2282947); details: HepG2 GRE cis-reporter, Attagene multiplex mRNA; actives raise or lower the signal
Description: ATG_CIS is a cell-based, multiplexed-readout assay that uses HepG2, a human liver cell line, with measurements taken at 24 hours after chemical dosing in a 24-well plate.ATG_GRE_CIS is one of 52 assay component(s) measured or calculated from the ATG_CIS assay. It is designed to make measurements of mRNA induction, a form of inducible reporter, as detected with fluorescence intensity signals by Reverse transcription polymerase chain reaction (RT-PCR) and Capillary electrophoresis technology.Data from the assay component ATG_GRE_CIS was analyzed into 1 assay endpoint. This assay endpoint, ATG_GRE_CIS, was analyzed with bidirectional fitting relative to DMSO as the negative control and baseline of activity. Using a type of inducible reporter, measures of mRNA for gain or loss-of-signal activity can be used to understand the reporter gene at the transcription factor-level as they relate to the gene NR3C1. Furthermore, this assay endpoint can be referred to as a primary readout, because this assay has produced multiple assay endpoints where this one serves a reporter gene function. To generalize the intended target to other relatable targets, this assay endpoint is annotated to the nuclear receptor intended target family, where the subfamily is steroidal.
Human liver HepG2 cells are transiently transfected with multiple reporter transcription units (MRTUs) in 6-well plates using FuGene 6 reagent (Roche; 3 ml FuGene/1 mg DNA). The MRTU constructs are regulated by a cis-regulating element (promoter). […] A major difference between the CIS and TRANS system is that in CIS activities of endogenous TFs are measured, whereas the TRANS assay evaluates changes in activities of exogenous, chimeric NR-Gal4 proteins. […] At the end of 24 hour incubation, total RNA was isolated using TriZol reagent (Invitrogen). The isolated RNA is then reverse-transcribed using oligo(dT) primer and Mo-MLV reverse transcriptase (Invitrogen) with DNAse I (Ambion) treatment for 30 min. The one-tenth of the produced cDNA was amplified by PCR using Taq DNA polymerase (Invitrogen) and two reporter sequence-specific primers. The PCR products were fluorescently labeled by primer extension with 6-arboxyfluorescein (6-FAM) 5'-labeled reporter sequence-specific primer (2 min at 95 C, 20 s at 68 C and 10 min at 72 C) and these products were digested with 5U of HpaI (New England Biolabs) for 2h at 37 C. The fragments were purified using Qiaquick PCR columns (Qiagen), analyzed on an ABI 3130xL genetic analyzer (Applied Biosystems) with peak positions identified by using a set of X-rhodamine (ROX)-labeled MapMarker1000 molecular weight standards (BioVentures). The raw capillary electrophoresis data was processed using Attagraph software (Attagene).

outcome, inactive:
CCc1ccc(O)c(OC)c1
OCCCCC(O)CO (stereo not given)
CC1(C)C2=CCCC(C)(C)[C@]23CC[C@H]1C3
O=C1OC[C@H](Cc2cccc(O)c2)[C@H]1Cc1cccc(O)c1
COc1ccc(N=Nc2cc(C)c(N=Nc3ccc(S(=O)(=O)O)cc3)cc2OC)cc1
CCCCC(CC)COC(C)=O (stereo not given)
C=CCN(CC=C)CC=C
CCC(C)=O
CN(C)CCOc1ccc(/C(=C(/CCCl)c2ccccc2)c2ccccc2)cc1
CC/C=C\CC/C=C/CO
CCc1cc(Cc2cc(CC)cc(C(C)(C)C)c2O)c(O)c(C(C)(C)C)c1
COc1ccc(OC)c(N=Nc2c(O)ccc3ccccc23)c1
CC[N+](C)(CC)CC
COC(C)(C)CCO
CC=Cc1ccc(OCC)c(O)c1
CS(=O)(=O)c1ccc(C2=C(c3ccccc3)C(=O)OC2)cc1
C1=CC2C3C=CC(C3)C2C1 (stereo not given)
C1CCCCC1
NCc1ccco1
CCC1(c2ccccc2)C(=O)NCNC1=O
COC(C)(C)CC(C)=O
CCN(CC)C(=O)N(CC)CC
CC(=O)NCCO
COC(=O)c1ccc(C)cc1C1=NC(C)(C(C)C)C(=O)N1 (stereo not given) (tested in a mixture with another compound)
CC(C)Nc1nc(N)nc(Cl)n1
CC(C)=CCCC(C)CC(=O)O (stereo not given)
O=C1OC2(c3ccccc31)c1ccc(O)c(Br)c1Oc1c2ccc(O)c1Br
Cc1ccc(S(N)(=O)=O)cc1
O=C(CC(=O)c1ccccc1)c1ccccc1
CC(C)(C)c1ccc(C(=O)O)cc1
CCCCCCCCCCCC(=O)OC[C@@H](O)[C@H]1OC[C@H](O)[C@H]1O
C=C(C)C(=O)OCCOCCOCCOC(=O)C(=C)C
Nc1ccc2c(O)cc(S(=O)(=O)O)cc2c1
C=C(C)CNCC
O=c1c(O)c(-c2ccc(O)cc2)oc2cc(O)cc(O)c12
O=c1[nH]c(=O)c2cn[nH]c2[nH]1
CN1C(=O)c2ccccc2C1=O
COc1ccc(CCN2CCC(Nc3nc4ccccc4n3Cc3ccc(F)cc3)CC2)cc1
O=C(O)c1cc(C(=O)O)cc([N+](=O)[O-])c1

AC50, active:
C=CC(=O)OCCC#N 64.2 µM
